The whole screen tested about 53,000 sequences, of which about 3,700 (7%) were called active.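 Rule for the calls: active = gene knockdowns whose robust z-score for IL-1 alpha signal is at least 2 or at most -2, so actives lie on both sides; inactive = the rest.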 The entries come from a sample that favours actives as a whole.

The values that follow come from PubChem BioAssay AID1508600 (Functional Genomics Laboratory (NCATS/FGL), 2020).

A short description of the assay: Components of the Cytosolic LPS Sensing Pathway: Gene Identification via Genome-wide siRNA Screen.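 Note: robust z of the log signal after scaling to non-targeting control siRNA wells of the plate.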 The following applies: RAW264.7 macrophages, IL-1a HTRF, actives lie on both sides, screened at 100 nM (by protocol), cells primed 5 h with Pam3CSK4 first. In a few lines: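 Using IL-1a HTRF as read-out, the screen measured release from RAW264.7 cells after 48h siRNA knockdown (100 nM), 5 h Pam3CSK4 priming and 24 h cytosolic LipidA. Values were expressed relative to negative-control wells as robust z-scores.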
Background: Time-resolved FRET reads energy transfer from a long-lived donor to a nearby acceptor.
In the case of GCGCACAGUACAUUCAUUUTT against Drd5, the z-score was 3.62 (active).

Regarding GCAAACAUGUCAAGUCCGATT against Actl6b, the z-score is 1.07 (inactive).

As to GGCAGCUCUGACUUUAUAATT against Klhdc3, the z-score was -1.63 (inactive).

Consider CCCAACAUUAUCUUGGACCTT against Mrgpra8, for which the z-score was -0.26 (inactive).

Regarding GGCUGUGGAAUGACACCAATT against Sars2, the z-score was -1.01 (inactive).

Regarding GGAGAGGUCAGAUAGAAAUTT against Zbtb41, the z-score was -2.29 (active).

For the sequence GCCAUUAAUCUCACAUGUATT against Crebrf, the z-score was 1.39 (inactive).

Regarding GCCUGUCAUGGUUAUGACCTT against Shbg, the z-score was -0.803 (inactive).

As to GCUGUCCUUCUAUAACCCATT against Frmd5, the z-score is -1.68 (inactive).

With GGUCUGCUCAAUGCUAUCATT against Olfr918, the z-score was -1.47 (inactive).

For the sequence GGCAACAGUGAAAGAUGAATT against Acnat2, the z-score is 0.0608 (inactive).

For the sequence GGACAUCCAGACAAUGAGGTT against Fam13b, the z-score was -1.62 (inactive).

As for GCCGUACCAUGUAAUGCCATT against Naa60, the z-score is -2.05 (active).

For GGAACAAAGAGUUUAAGGATT against Olfr1415, the z-score was 0.379 (inactive).

GCAUACUUAGGAUACACGCTT against A830005F24Rik: the z-score was -0.647 (inactive).

Turning to CGUAUGCAGAACAACAUUUTT against Klhl2, the z-score was 1.77 (inactive).

Regarding GCCUAAAAAGAGUGGGUCATT against Mllt1, the z-score is -2.73 (active).

As to GCUCAGGAAUUUGACACCATT against Adgrl3, the z-score is -1.33 (inactive).

For GCAACACAAACACUGGCUATT against D930020B18Rik, the z-score is -1.57 (inactive).

Consider UAGGAACGCACCCAUACAATT against Fam89b, for which the z-score was 0.555 (inactive).

On to GGAUGAAGGCCAUUCAAACTT against Hnrnpd, for which the z-score was 2.04 (active).

Regarding GGGCCCAGAUUUCAAUGGGTT against Car14, the z-score was 0.379 (inactive).

In the case of GGAGAAGCUGUUUGUUCUGTT against Ftcd, the z-score was 0.507 (inactive).

As for UCUCAUUGCAAUUCUGGGATT against Olfr675, the z-score was 0.566 (inactive).

Take GCUCCUCUCAGGUGUACGATT against B9d2: the z-score was 2.23 (active).

In the case of CGACAAGGAGACCUACAAATT against Itm2b, the z-score is 0.615 (inactive).

For CCUACAGCAACCAUAAGGATT against Plch2, the z-score was -1.6 (inactive).

Consider CGGCAGAAGGGUUUUUAUGTT against Rnf126, for which the z-score was -0.365 (inactive).

On to GCGUGAGUCCCUAUAUGAATT against Tmem177, for which the z-score was 2.98 (active).

In the case of GCUGAAAAUAUACCAUUCATT against Colec10, the z-score is -0.798 (inactive).

Regarding GGAAAGGAGAGGUGUGUUCTT against Asb7, the z-score is 0.431 (inactive).

Regarding GGAUGCUCAUGGACCUUUGTT against Olfr1122, the z-score is 0.931 (inactive).

Turning to GGAAGAAGCACAAUUUGAATT against Selenof, the z-score was -0.946 (inactive).

With GCCCGUCCUGUUUGGAUUATT against Wdr53, the z-score was 0.501 (inactive).

GCUUUUCGGAGCUCUAUAUTT against Sipa1: the z-score is -2.23 (active).

On to GGCACAAGUUGACCAAUAUTT against Rtn1, for which the z-score was -0.263 (inactive).

On to GGAGCUGUGCAAGAGGAAATT against Wnt16, for which the z-score is 1.01 (inactive).

As for GGUCAACGUAAAUUGUUCATT against Plppr5, the z-score is 2.94 (active).

Take GGAUUAUCAGAAGUGUGUCTT against Mrps35: the z-score was -0.117 (inactive).

In the case of CAAACCUUGUUGCCAUGACTT against Olfr406, the z-score was 0.0688 (inactive).

For the sequence GGUUAAGGAUGCUCAAGUATT against Krt20, the z-score was -0.187 (inactive).

With GGACGUGUUUGGGAUUGUUTT against Csad, the z-score was -0.765 (inactive).

For the sequence GGUCAUCGGGAGGUUUGAATT against Nfkbil1, the z-score is -0.0141 (inactive).

Regarding GGAGUACAUGACCACAGAUTT against Lncpint, the z-score is -2.06 (active).

Take GGGCAGUCUGAUAGAGGAUTT against Adam30: the z-score was -0.632 (inactive).

CCUCAUGCAGCUCAAUCUATT against Prelp: the z-score is -2.41 (active).

Regarding GGAUAAUUGAUCAUAGAGGTT against Ufm1, the z-score is -0.495 (inactive).

For the sequence CCAAUCCUCAACCUUGAAUTT against Ddx19a, the z-score is 0.0508 (inactive).

Take AGCUGACUGUAAAAAAACCTT against Fuom: the z-score is 0.19 (inactive).

Turning to GCGAGACUAUCAAAUCUAUTT against Gabra4, the z-score was 0.948 (inactive).

For GCAAAGGCCAAAUAUGAGGTT against Dbil5, the z-score is -2.71 (active).

GGCUAAUGGACAAAAAAUUTT against Pacrgl: the z-score was 0.28 (inactive).

GGUACUACAAGAGAAAAGATT against Hdhd2: the z-score was -0.958 (inactive).

On to GGCUGUAAGGGAACAGCUATT against Irf2bp1, for which the z-score was -0.615 (inactive).

In the case of GGAAGGACAGACAGACAAGTT against Pxt1, the z-score was 0.165 (inactive).

In the case of GGCCUCUGAGGACAAGUUUTT against Als2cl, the z-score was 0.0383 (inactive).

GUUCUGAAAAUAGAAUAAUTT against Vmn1r16: the z-score was 0.237 (inactive).

For the sequence CCUGCUAAUGUUUGUAAGUTT against Sowahc, the z-score is 1.37 (inactive).

GCAUCGACAACCUCUCUAGTT against Hba-x: the z-score was 3.15 (active).

Consider CCACCUUUAUUCAAAAUCGTT against Mmp20, for which the z-score was -0.451 (inactive).

Turning to CGGUGAUCAAUCAUUGUAATT against Tas2r113, the z-score is -2.16 (active).

Consider GGGAGUUUCCAGAUGUUUUTT against Gclm, for which the z-score is 0.0729 (inactive).

On to GGCAGUGAGAGUCACAAGATT against Cdipt, for which the z-score is -1.74 (inactive).

CCUUAGCUGUCCUUGUGGUTT against Defb28: the z-score is -1.36 (inactive).

As to GGCAUCUCUUUGCUUGAAUTT against Lalba, the z-score was -0.86 (inactive).

Take CGGAGUCAUACUUUUUCGATT against Trim12c: the z-score is 0.0182 (inactive).

As for GCGAAUCUCCUCCUAGUGATT against Arhgap28, the z-score was -0.0218 (inactive).

Turning to GGCCUCAUGCAGGAACAUUTT against Polr2d, the z-score is -2.34 (active).

Turning to GCAUGAAUUUUGCACGGACTT against Rad18, the z-score is 1.04 (inactive).

Regarding GCUACUUUGACAUGCACACTT against Caly, the z-score was 2.1 (active).

In the case of GGCCAACUUCCUUUUUAAATT against Tomm40, the z-score was -0.0619 (inactive).

In the case of GGAGGAUUAUUACAGAAGGTT against Lhx9, the z-score is 1.57 (inactive).

As for GCAAACUCCAGCUCAACGATT against Galnt4, the z-score is -1.19 (inactive).

As to GGAAAAUGUCCGUAAAAGGTT against Dtx2, the z-score is 0.196 (inactive).

GCUAGUGCGCAUGUUUCUCTT against Rasgrp2: the z-score was 0.621 (inactive).

On to “GGUGGCAAAGUGGUGAUCCTT against Fabp7”, for which the z-score was 2.05 (active).

In the case of CCAGUAUGAGAACUACGAUTT against Loxl1, the z-score was -0.345 (inactive).

In the case of CGUAUAUCGAUGAAGAUGATT against BC016579, the z-score is -1.12 (inactive).

Regarding GCUUGAUUAGGUAGGAAUATT against Stk32a, the z-score is -0.388 (inactive).

Regarding CCCACCUUCAAGCAAGAACTT against Ifnk, the z-score is -2.51 (active).

Regarding CCCAGUGGUUUUAAAGCAUTT against Commd3, the z-score was -1.64 (inactive).

For GGAAGAAGACAUGCUCACUTT against Pcdhb8, the z-score was 1.07 (inactive).

With GGAGAGCGAAGAAAAAAUGTT against Birc2, the z-score is -0.852 (inactive).

As to GGAAAAUGGAAUCUUCGGUTT against Pus10, the z-score was -1.4 (inactive).

GGUCUUACGCAAAACGGUCTT against Csf1r: the z-score was 2.86 (active).

On to GGAAACUGAGCUUAAGAUUTT against Cald1, for which the z-score is 1.2 (inactive).

GCACUACCUGUAUUAAACUTT against Efhd2: the z-score is -0.652 (inactive).

GAGUGUCUUGAACACAGCCTT against Olfr635: the z-score was -0.0711 (inactive).

Turning to GGAUCACCCAUACAGGAACTT against Pla2g2f, the z-score was -2.1 (active).

As to UGUUGUUUUACCUGUGCCUTT against Gm10283, the z-score was -1.14 (inactive).

Consider GGAGCUGGUGUUGAGUGAGTT against Slfnl1, for which the z-score is -1.81 (inactive).

Regarding CCCACUGAUGCUAUUUCUATT against Rad1, the z-score was -2.57 (active).

For GGGAGAAUCUAACUAAGCCTT against Sirt7, the z-score was 0.383 (inactive).

Take GGCACUACUAAGAACCUUATT against Tmem69: the z-score was 0.728 (inactive).

With GGCAUCAAGUGACUUAUAATT against Zfp772, the z-score is 2.47 (active).

For the sequence GGUGAUGCUUCUUGGAGACTT against Rab37, the z-score was -0.59 (inactive).

As to GGAAUGCAGAAAUGAAAAATT against Olfr1234, the z-score was -0.909 (inactive).

Take GGACAAAAGACUUGAAUUUTT against Alox15: the z-score is 1.86 (inactive).

With GUCUCAAGUGGACUGUGAGTT against Klk1b4, the z-score is -2.83 (active).

For the sequence GGAUCUUUUAGCUAACCUATT against Tesk2, the z-score was 1.84 (inactive).

Take GGCUGCCUUCAUCUUUUCUTT against Fth1: the z-score was 0.873 (inactive).

As to GCGAAGAGUCAAAUCCAUCTT against Dock8, the z-score was -1.93 (inactive).

CCCUUCUUCGGGUUUUAACTT against Kcna3: the z-score is 3.08 (active).

“GCUAUUAAGUUUACCCUAGTT against A730089K16Rik”: the z-score was -1.31 (inactive).

In the case of GGAUGGAGCUACUGAAAUUTT against Dera, the z-score was 0.39 (inactive).

Turning to GCCAUCGAUGUACUGAGCUTT against Psme2, the z-score was 0.525 (inactive).

Turning to GGUGUCUGAGUAAUUCUGGTT against Zscan5b, the z-score was -1.55 (inactive).

Regarding GCCUCUUCAAUCACAUUUATT against Atp6v0a4, the z-score is 3.27 (active).
